Hits are enriched below; roughly 6.2% of the tested compounds scored in any of these assays.
FMDV antiviral: blocks foot and mouth disease virus | FMDV antiviral cell-based qHTS | AID 1159524 | actives 1.2% (n = 410,000) | Potency, µM (top dose mostly 57.9 µM), for inactives: top-dose activity change, negative = inhibition, actives largely listed as inhibitors; calls by dose curve; tested in HEK293T cells; further: read-out not given here; potency means the concentration at half of the fitted maximal effect; nearly all actives have a fitted effect of over 45% in size
Lassa entry inh: Lassa virus entry inhibition. Lassa virus pseudotype entry inhibition, cell reporter. Potency, µM (series often up to 37.9 µM), for the others: top-dose activity change, negative = inhibition, actives largely listed as inhibitors. actives 1.2% (n = 300,000). AID 540256; calls by dose curve; tested in HEK293 cells; further: potency means the concentration at half of the fitted maximal effect; nearly all actives have a fitted effect of over 50% in size
HCMV antiviral: inhibitors of human cytomegalovirus; HFF cells, HCMV-luciferase reporter, 72 h; active compounds read low; AID 1259415; actives 4.5% (n = 410,000); activity change, negative = inhibition, % at 57.5 µM; in the data active means activity change below about -60%; inconclusive means no clear call, values can overlap the other calls; inactive means above about -39%
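Cell-based, HFFs, 1000 cells/well, 16 h 37C; cpds in DMSO + HCMV-luc, MOI 1 PFU/cell; 72 h 37C; OneGlo luminescence after 5 min RT; norm. to buffer vs Salinomycin 10uM.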
Marburg entry inh: Marburg virus entry inhibition | Marburg virus pseudotyped entry inhibition, cell reporter | Potency, µM (titrated, usually from 37.8 µM), for inactives: at the top dose activity change, negative = inhibition, actives largely listed as inhibitors | actives 1.8% (n = 300,000); calls by dose curve; tested in HEK293 cells; further: potency means the concentration at half of the fitted maximal effect
Starred values were filed as active, the others as inactive; ? = inconclusive; / = not tested or not shown; ! = not active in a repeat; [ ] = remark or other dose. On the % scale 0 is the no-effect control and ±100 the full control effect.

SMILES	FMDV antiviral	Lassa entry inh	HCMV antiviral	Marburg entry inh
CC(O)c1nc(C(C)O)n(CC(=O)c2ccccc2)n1 (centres undefined)	-16%	/	-7	/
COC(=S)Nc1cccc(C(F)(F)F)c1	-11%	-1%	31	3%[46.1 µM]
COC(=O)c1ccc(Nc2nc3ccc(C)cc3n3cnnc23)cc1	?	7%[46.1 µM]	?	?
Cc1ccc(NC(=O)CCC(=O)N/N=C/c2ccc([N+](=O)[O-])o2)cc1C	-24%	/	?	/
CNC[C@@H](Cc1ccccc1)NC[C@@H](CC1CCCCC1)NCCCc1ccccc1	?	/	-101*	/
CC(=NNC(=S)N1CCCCC1)c1ccccn1	?	/	-98*	/
COc1ccc(NC(=O)COc2ccccc2Cc2ccccc2)cc1S(N)(=O)=O	?	?	-73*	?
CC(C)C(CCNCc1ccccn1)c1ccc(Cl)cc1 (centres undefined)	-12%	-29%[46.1 µM]	?	?
Cc1occc1C(=O)N/N=C/c1ccc(Cl)c([N+](=O)[O-])c1	38%	-5%	-63*	4µM*
Cc1sc2nc(SCC(=O)Nc3cccc(C(=O)O)c3)[nH]c(=O)c2c1C	-20%	4%	19	13%
COCCOC1CCN(C(=O)c2cc(COc3ccc(-n4cncn4)cc3)on2)CC1	-23%	-17%	25	2%
CC(=O)c1ccc(OCC(O)CN2CCN(Cc3ccccc3)CC2)cc1 (centres undefined)	0%	/	/	/
CCOc1cccc2sc(Nc3nc4ccc(NC(C)=O)cc4s3)nc12	0%	?	-90*	10µM*
COc1ccc(N(C(=O)c2snc(C(N)=O)c2N)C(C(=O)NC2CCCC2)c2ccc3ncccc3c2)cc1 (centres undefined)	-17%	?	-89*	?
CCCc1c(C(=O)N/N=C(\C)c2ccc(O)cc2)nnn1-c1nonc1N	-14%	/	?	/
CC(NCc1ccccc1)C1COc2ccccc2O1 (centres undefined)	-4%	-14%	-20	-9%
COc1ccccc1C(=O)Nc1nnc(SCC(=O)NC2CCCC2)s1	0%	?	/	11µM*
CN(C)c1ccc(C=C2C(=O)NC(=S)NC2=O)cc1[N+](=O)[O-]	40µM*	12%	21	27%
CCS(=O)(=O)c1ncc(Cl)c(C(=O)Nc2ccc(S(=O)(=O)N3CCCC(C)C3)cc2)n1 (centres undefined)	10µM*	?	-101*	?
CCOc1ccc(CN(C(=O)c2oc3cc(C)ccc3c2C)C2CCS(=O)(=O)C2)cc1 (centres undefined)	-20%	13µM*	14	?
COCCNc1nnc(SCC(=O)Nc2sc3c(c2C(=O)c2ccccc2)CCCC3)s1	?	?	-86*	?
COc1ccccc1NC(=O)C1=C(C)N(c2ccccc2)C(=S)NC1c1cccc(C(F)(F)F)c1 (centres undefined)	-22%	?	-96*	?
Cn1ncc2c(N3CCC(Cc4ccccc4)CC3)ncnc21	20µM*	-13%	?	1%[46.1 µM]
Cc1ccc2oc(C(=O)N(Cc3sccc3C)C3CCS(=O)(=O)C3)c(C)c2c1 (centres undefined)	?	?	8	3.2µM*
COC(=O)c1ccc2c(=O)n(Cc3ccco3)c(SCC(=O)Nc3ccc(C)c(Cl)c3)nc2c1	-16%	?	-63*	?
SMILES	FMDV antiviral	Lassa entry inh	HCMV antiviral	Marburg entry inh
CC(C)C(=O)Nc1cccc(COc2ccc(CN(Cc3ccccc3)C(=O)OC(C)(C)C)cc2)c1	11µM*	/	-34	/
O=C(c1ccc(NS(=O)(=O)c2cccs2)cc1)N1CCN(c2ccccc2Cl)CC1	4%	-13%[46.1 µM]	6	3%[46.1 µM]
Cc1cc(N2CCN(c3nc4ccccc4s3)CC2)n2ncnc2n1	11µM*	?	-102*	?
OCCNCCCOc1cccc(Cl)c1Cl	-10%	/	/	/
CCOc1ccc(-c2nc(N)ncc2-c2ccccc2)c(O)c1	?	-13%	-21	?
CN(CCOc1ccc(Cl)cc1)C(=O)c1cc(-c2ccco2)nc2ccccc12	35µM*	?	-25	?
CN(CC1COc2ccccc2O1)C(=S)Nc1ccccc1F (centres undefined)	19%	4%	-13	11%
Cc1ccc(S(=O)(=O)NC(=O)Nc2c(C)cccc2C)cc1	14%	-13%	-14	-1%[46.1 µM]
O=NNc1nc2ccccc2n1Cc1ccccc1	-12%	/	-80*	/
N#Cc1cc(-c2ccccc2)[nH]c1-c1nccc2ccccc12	28µM*	/	?	/
O=C(c1cccs1)N1CCC(c2nc3c(nnn3Cc3ccccc3Cl)c(=O)[nH]2)CC1	7%	7.9µM*	70	-7%[46.1 µM]
CCN1/C(=C/c2ccc3cc(C)ccc3[n+]2CC)Sc2ccc3sccc3c21	35µM*	/	/	/
CCN(Cc1ccccc1)S(=O)(=O)c1ccc(C(=O)N2CCN(c3nc4ccccc4s3)CC2)cc1	10µM*	0%	-66*	?
O=C(c1ccc(S(=O)(=O)Nc2ccccc2)cc1)N1CCCCCCC1	-24%	?	?	?
CCN1/C(=C\C(C)=O)Sc2ccc(OC)cc21	8%	-6%	/	0%
O=C(Nc1cc(F)ccc1F)N1CCN(c2ccnc3cc(Cl)ccc23)CC1	32µM*	/	-83*	/
Cc1ccc(-n2nc(C)c3c(C)c(CCC(=O)NCc4ccco4)c(C)nc32)cc1	-26%	/	-21	/
Cc1ccc2[nH]c3c(=O)n(CC(=O)N(C)c4cc(Cl)ccc4C)ncc3c2c1	0%	8%[46.1 µM]	-22	/
CCn1nc(NC(=O)CC(C)C)c2cc3ccc(C)cc3nc21	-7%	/	-21	/
O=C(N/N=C/c1cccnc1)c1cccc(Cl)c1	8%	23%[46.1 µM]	14	1%[46.1 µM]
CCc1cc(-c2cnnn2CCc2c[nH]c3ccccc23)ccc1-c1cn(CC(C)C)nn1	-23%	7.9µM*	-19	/
COc1ccc2[nH]c(-c3ccccc3)cc2c1	19%	-27%	-36	8.9µM*
CC(=O)Nc1cccc(NC(=O)CN2c3cccc4cccc(c34)S2(=O)=O)c1	-32%	-24%	-5	-19%
Cc1ccc(S(=O)(=O)N2C[C@@H]3[C@H]4CC[C@H](C4)[C@@H]3[C@@H](C)[C@@H]2c2cn(Cc3ccccc3)c3ncccc23)cc1	-23%	/	?	/
COc1cccc(C2C3=C(N=c4s/c(=C\c5cccc(O)c5)c(=O)n42)c2ccccc2CC3)c1OC (centres undefined)	-18%	?	-96*	-23%
SMILES	FMDV antiviral	Lassa entry inh	HCMV antiviral	Marburg entry inh
COC(=O)c1ccc(Oc2nc(Nc3ccccc3)nc(N(C)C)n2)cc1	?	-3%	-15	-19%
COc1ccccc1N(CC(=O)NCCSCc1ccccc1)S(=O)(=O)c1ccc(C)cc1	35µM*	?	-63*!	?
C#CCN1C(C)=C(C(=O)OC)C(c2cccc([N+](=O)[O-])c2)C(C(=O)OCC)=C1C (centres undefined)	-20%	?	-29	14µM*
COc1ccc(CNC(=O)CSc2c3c(nc4ccc(Cl)cc24)CCCC3)cc1	?	4%[46.1 µM]	-37	21%[46.1 µM]
Cc1[nH]nc2nc(SCC(=O)NCCC3=CCCCC3)n(-c3ccc(Br)cc3)c(=N)c12	-20%	/	-78*	/
CC(C)(C)c1ccc(Cn2nnc3c(=O)[nH]c(C4CCN(C(=O)Cc5cccs5)CC4)nc32)cc1	?	?	?	8.2µM*
COCC(=O)OCC(=O)Nc1cc(C)c(C)cc1[N+](=O)[O-]	28%	1%	?	5%[46.1 µM]

From PubChem BioAssay
